# PubChem BioAssay (EPA / NIEHS)
# Results filed as inconclusive are left out. Activity calls are given as the source filed them. How the source made its calls, unless noted: active means hit-call score of the fitted dose curve at least 0.9, where 1 is the maximum; inactive means score below 0.9.
# Assay: CCTE_Harrill_HTTr_Apoptosis_MCF7: CCTE's 6-hour Apoptosis Assessment for the High-Throughput Transcriptomics (HTTr) Platform, in MCF-7 cells cultured in DMEM + 10% fetal bovine serum, Harrill Lab (AID 2284011)
# Procedure, shortened: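 MCF-7 cells in DMEM + 10% FBS exposed 6 h to chemicals over an eight-point dilution series. Caspase-3/7 activation imaged by high-content CellEvent Green staining; fitted bidirectionally versus DMSO.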
row,Structure (SMILES),outcome
1,COP(=O)(OC)O/C(C)=C/C(=O)N(C)C,inactive
2,Nc1cnn(-c2ccccc2)c(=O)c1Cl,inactive
3,CCC(C)n1c(=O)[nH]c(C)c(Br)c1=O (stereo unspecified),inactive
4,CC(C)NC(=O)N1CC(=O)N(c2cc(Cl)cc(Cl)c2)C1=O,inactive
5,CCNC(=O)NC(=O)C(C#N)=NOC,inactive
6,O=P(O)(O)CCCl,inactive
7,CN=C=S,inactive
8,COC(=O)NC(=S)Nc1ccccc1NC(=S)NC(=O)OC,inactive
9,COc1cc(Cl)c(OC)cc1Cl,inactive
10,Nc1c(Cl)c(Cl)nc(C(=O)O)c1Cl,inactive

# Assay: CCTE_Harrill_HTTr_CellCount_MCF7: CCTE's Cell Proliferation Assessment for the High-Throughput Transcriptomics (HTTr) Platform, Harrill Lab (AID 2284012; active means hit-call score of the fitted dose curve at least 0.9, where 1 is the maximum;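 further: cells exposed to compound for six hours; intended direction is loss of nuclei count meaning fewer cells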)
# Procedure, shortened: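 MCF-7 cells were exposed for 6 h to an eight-point dilution series; Hoechst-labeled nuclei were counted by high content imaging. Curves were fitted bidirectionally against DMSO as negative control and baseline, with signal loss indicating reduced cell count.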
row,Structure (SMILES),outcome
1,COC(=O)NS(=O)(=O)c1ccc(N)cc1,inactive
2,CCC(C)n1c(=O)[nH]c(C)c(Br)c1=O (stereo unspecified),inactive
3,C=CCOC(=O)C(C)(C)OC(=O)c1cc(-n2c(=O)cc(C(F)(F)F)n(C)c2=O)ccc1Cl,inactive
4,Clc1nc(Cl)nc(Nc2ccccc2Cl)n1,inactive
5,CC1(C)C(C(=O)OC(C#N)c2cccc(Oc3ccccc3)c2)C1(C)C (stereo unspecified),inactive
6,O=C(Nc1ccccc1-c1ccc(Cl)cc1)c1cccnc1Cl,inactive
7,CCNC(=O)NC(=O)C(C#N)=NOC,inactive
8,CS(=O)(=O)c1cc(C(F)(F)F)ccc1C(=O)c1cnoc1C1CC1,inactive
9,COP(=S)(OC)SCn1nnc2ccccc2c1=O,inactive
10,CC(C)Oc1cccc(NC(=O)c2ccccc2C(F)(F)F)c1,inactive
11,OC(c1ccc(Cl)cc1)(c1ccc(Cl)cc1)C(Cl)(Cl)Cl,inactive
12,COC(=O)NC(=S)Nc1ccccc1NC(=S)NC(=O)OC,inactive
13,CS(=O)(=O)c1ccc(C(=O)C2C(=O)CCCC2=O)c([N+](=O)[O-])c1,inactive
14,COP(=S)(OC)Oc1ccc([N+](=O)[O-])c(C)c1,inactive
15,CCOc1nc(C(Cl)(Cl)Cl)ns1,inactive
16,Nc1c(Cl)c(Cl)nc(C(=O)O)c1Cl,inactive
17,CN/C(=N\[N+](=O)[O-])NCc1cnc(Cl)s1,inactive

# Assay: CCTE_Shafer_MEA_acute_burst_number: CCTE's Neural Acute Assay for Single-Electrode Bursts, Shafer Lab (AID 2284013)
# Procedure, shortened: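 Primary rat cortical neurons on 16-electrode MEA wells, treated on DIV 13 or 15 with compound at 0.03-40 uM. Single-electrode burst count from 40-min recordings at 37 C before and after exposure; percent change from baseline per well, DMSO negative control.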
Structure (SMILES),outcome,AC50
CCOc1nc(F)cc2nc(S(=O)(=O)Nc3c(Cl)cccc3Cl)nn12,inactive,
N#CN=C1SCCN1Cc1ccc(Cl)nc1,inactive,
Clc1nc(Cl)nc(Nc2ccccc2Cl)n1,inactive,
CC1(C)C(C(=O)OC(C#N)c2cccc(Oc3ccccc3)c2)C1(C)C (stereo unspecified),inactive,
O=C(Nc1ccccc1-c1ccc(Cl)cc1)c1cccnc1Cl,inactive,
COP(=S)(OC)SCn1nnc2ccccc2c1=O,inactive,
OC(c1ccc(Cl)cc1)(c1ccc(Cl)cc1)C(Cl)(Cl)Cl,,2080 nM (active)
C=C(C)CN(CC)c1c([N+](=O)[O-])cc(C(F)(F)F)cc1[N+](=O)[O-],inactive,
CN/C(=N\[N+](=O)[O-])NCc1cnc(Cl)s1,inactive,

# Assay: CCTE_Shafer_MEA_acute_per_burst_spike_number_mean: CCTE's Neural Acute Assay for Average Number of Spikes Per Burst, Shafer Lab (AID 2284015);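 further: hits are decreases in mean spikes per burst versus baseline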
# Procedure, shortened: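 Rat primary cortical neurons on 48-well MEAs (DIV 13 or 15) were treated with 0.03-40 uM compound at 37 C. Mean spikes per burst over 40 min were recorded before and after exposure and expressed as percent change from baseline, relative to DMSO.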
Structure (SMILES),outcome,AC50
CCOc1nc(F)cc2nc(S(=O)(=O)Nc3c(Cl)cccc3Cl)nn12,inactive,
N#CN=C1SCCN1Cc1ccc(Cl)nc1,inactive,
Clc1nc(Cl)nc(Nc2ccccc2Cl)n1,inactive,
CC1(C)C(C(=O)OC(C#N)c2cccc(Oc3ccccc3)c2)C1(C)C (stereo unspecified),,440 nM (active)
O=C(Nc1ccccc1-c1ccc(Cl)cc1)c1cccnc1Cl,inactive,
CNC(=O)Oc1cccc2ccccc12,inactive,
COP(=S)(OC)SCn1nnc2ccccc2c1=O,inactive,
OC(c1ccc(Cl)cc1)(c1ccc(Cl)cc1)C(Cl)(Cl)Cl,inactive,
C=C(C)CN(CC)c1c([N+](=O)[O-])cc(C(F)(F)F)cc1[N+](=O)[O-],inactive,
CN/C(=N\[N+](=O)[O-])NCc1cnc(Cl)s1,inactive,

# Assay: CCTE_Shafer_MEA_acute_interburst_interval_mean: CCTE's Neural Acute Assay for Mean Interburst Interval, Shafer Lab (AID 2284016);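 further: percent change of mean interburst interval versus each well's own pre-dose baseline; curves fitted for decrease in interburst interval relative to DMSO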
# Procedure, shortened: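 Rat primary cortical neurons on 48-well MEAs at DIV 13 or 15 were exposed acutely to 0.03-40 uM. Spikes detected at 8x rms noise, 37 C. Mean interburst interval from 40 min recordings expressed as percent change from 40 min pre-treatment baseline.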
Structure (SMILES),outcome,AC50
CCOc1nc(F)cc2nc(S(=O)(=O)Nc3c(Cl)cccc3Cl)nn12,inactive,
N#CN=C1SCCN1Cc1ccc(Cl)nc1,inactive,
Clc1nc(Cl)nc(Nc2ccccc2Cl)n1,inactive,
CC1(C)C(C(=O)OC(C#N)c2cccc(Oc3ccccc3)c2)C1(C)C (stereo unspecified),,309 nM (active)
O=C(Nc1ccccc1-c1ccc(Cl)cc1)c1cccnc1Cl,inactive,
CNC(=O)Oc1cccc2ccccc12,inactive,
COP(=S)(OC)SCn1nnc2ccccc2c1=O,inactive,
OC(c1ccc(Cl)cc1)(c1ccc(Cl)cc1)C(Cl)(Cl)Cl,inactive,
C=C(C)CN(CC)c1c([N+](=O)[O-])cc(C(F)(F)F)cc1[N+](=O)[O-],inactive,
CN/C(=N\[N+](=O)[O-])NCc1cnc(Cl)s1,inactive,

# Assay: CCTE_Shafer_MEA_acute_burst_percentage_mean: CCTE's Neural Acute Assay for Percentage of Spikes in a Burst, Shafer Lab (AID 2284017);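 on AC50: curve fitted for loss of signal so potency reflects decreased burst percentage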
# Procedure, shortened: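 Primary rat cortical neurons on 48-well MEA plates, treated on DIV 13 or 15 at 0.03-40 uM. Spikes detected at 8x rms noise at 37C; percent change from 40-min baseline to 40-min post-dose recording, fitted versus DMSO.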
Structure (SMILES),outcome,AC50
CCOc1nc(F)cc2nc(S(=O)(=O)Nc3c(Cl)cccc3Cl)nn12,inactive,
N#CN=C1SCCN1Cc1ccc(Cl)nc1,inactive,
Clc1nc(Cl)nc(Nc2ccccc2Cl)n1,inactive,
CC1(C)C(C(=O)OC(C#N)c2cccc(Oc3ccccc3)c2)C1(C)C (stereo unspecified),,1280 nM (active)
O=C(Nc1ccccc1-c1ccc(Cl)cc1)c1cccnc1Cl,,28500 nM (active)
CNC(=O)Oc1cccc2ccccc12,inactive,
COP(=S)(OC)SCn1nnc2ccccc2c1=O,inactive,
OC(c1ccc(Cl)cc1)(c1ccc(Cl)cc1)C(Cl)(Cl)Cl,,4810 nM (active)
C=C(C)CN(CC)c1c([N+](=O)[O-])cc(C(F)(F)F)cc1[N+](=O)[O-],inactive,
CN/C(=N\[N+](=O)[O-])NCc1cnc(Cl)s1,inactive,
